Experimental data taken from PubChem BioAssay (NCATS).
Inconclusive results are not listed. A call without a number means that no potency is given here. Active and inactive are the calls of the source. Unless noted, calls follow the shape of the dose curve; as a rule, active = well fitted curve in the direction sought with a large enough effect; inconclusive = small, poorly fitted or top-dose-only effect, or another doubt; inactive = no such curve, though single readings can be large; an effect the other way counts as inactive or inconclusive.

What was measured:
[1] = qHTS to identify inhibitors of the type 1 interferon - major histocompatibility complex class I in skeletal muscle: primary screen against the NCATS Pharmaceutical Collection (AID 1347407);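 also: luminescence of HiBiT knocked into endogenous HLA-B as interferon-induced MHC class I level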; also: potency is read from the fitted curve at half-maximal effect
Method in brief: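 A qHTS format is used: 8-point, 1:5 compound series with 46 uM top final concentration, applied alongside 4 ng/ml IFN-beta to HLA-B*08:01-HiBiT knock-in myoblasts. Luminescence is measured after 24 h treatment.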

[2] = biological target: Protein phosphatase 1D (Homo sapiens) (UniProt O15297); test: RapidFire Mass Spectrometry qHTS Assay for Modulators of WT P53-Induced Phosphatase 1 (WIP1) (AID 1347424);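 also: amount of dephosphorylated VEPPL-S-QETFS peptide product formed by WIP1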; also: potency is read from the fitted curve at half-maximal effect
Method in brief: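 10 nM WIP1 preincubated with compounds 1 hr at room temperature in pH 7.5 Tris buffer with 30 mM MgCl2, 1 mM TCEP; 2 uM VEPPL-pS-QETFS phosphopeptide for 5 min, formic acid quench; dephosphorylated product quantified by RapidFire MS against labelled standard.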

[3] = biological target: Protein phosphatase 1D (Homo sapiens) (UniProt O15297); test: Rhodamine-PBP qHTS Assay for Modulators of WT P53-Induced Phosphatase 1 (WIP1) (AID 1347425)
Method in brief: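 WIP1 (5 nM final) was preincubated with compound for 1 hour at room temperature. It then dephosphorylated 10 uM VEPPL-pS-QETFS peptide in Tris-HCl pH 7.5 with 30 mM MgCl2. Released Pi was detected by 10 uM Rh-PBP fluorescence (ex 525/em 598 nm) read at 1-min intervals for 11 min, as delta f1 - f0.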

[4] = Primary qHTS for Huh7 cytotoxicity: counterscreen for inhibitors of MERS-S pseudotyped particle cell entry (AID 1479147; calls by dose curve; also: potency is read from the fitted curve at half-maximal effect)
[5] = Primary qHTS for Vero E6 cytotoxicity: counterscreen for inhibitors of SARS-S pseudo-typed particle cell entry (AID 1479150; calls by dose curve)
[6] = Primary qHTS for inhibitors of SARS-S pseudo-typed particle cell entry (AID 1479145; calls by dose curve; also: nearly all actives have a fitted effect of over 45% in size; also: potency is read from the fitted curve at half-maximal effect)
[7] = Primary qHTS for inhibitors of MERS-S pseudo-typed particle cell entry (AID 1479149; calls by dose curve; also: nearly all actives have a fitted effect of over 60% in size; also: potency is read from the fitted curve at half-maximal effect)

Chain of Protein phosphatase 1D (Homo sapiens) (O15297 whole entry, looked up): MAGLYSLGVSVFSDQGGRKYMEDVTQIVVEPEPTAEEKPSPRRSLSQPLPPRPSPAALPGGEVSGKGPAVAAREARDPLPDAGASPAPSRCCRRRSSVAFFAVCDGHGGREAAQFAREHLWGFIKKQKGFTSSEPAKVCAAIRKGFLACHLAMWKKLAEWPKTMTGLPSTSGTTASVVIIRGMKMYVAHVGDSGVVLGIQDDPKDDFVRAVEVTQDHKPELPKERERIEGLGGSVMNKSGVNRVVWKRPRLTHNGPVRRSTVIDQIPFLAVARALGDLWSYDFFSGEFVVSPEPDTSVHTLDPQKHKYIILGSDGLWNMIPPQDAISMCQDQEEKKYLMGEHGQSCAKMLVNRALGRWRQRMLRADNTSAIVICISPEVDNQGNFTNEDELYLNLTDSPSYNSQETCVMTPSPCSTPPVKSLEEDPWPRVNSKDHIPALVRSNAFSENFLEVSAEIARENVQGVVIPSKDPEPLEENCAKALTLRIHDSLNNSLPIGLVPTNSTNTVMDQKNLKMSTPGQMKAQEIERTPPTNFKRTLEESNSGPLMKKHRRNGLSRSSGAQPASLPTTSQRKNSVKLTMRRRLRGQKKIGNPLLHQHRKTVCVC

| SMILES | Potency [1] | Potency [2] | outcome [3] | Potency [4] | Potency [5] | Potency [6] | Potency [7] |
| --- | --- | --- | --- | --- | --- | --- | --- |
| Clc1ccc(C(OCCN2CCCCC2)c2ccccc2)cc1 (stereo unspecified) | inactive | inactive | inactive | inactive | inactive | – | – |
| Clc1ccc(CO/N=C(\Cn2ccnc2)c2ccc(Cl)cc2Cl)c(Cl)c1 | inactive | inactive | inactive | inactive | inactive | – | – |
| Oc1ccc2[nH]cc(CCCCN3CC=C(c4ccccc4)CC3)c2c1 | – | inactive | inactive | – | – | – | – |
| CCOC(=O)c1ncn2c1CN(C)C(=O)c1c(I)cccc1-2 | inactive | inactive | inactive | inactive | inactive | – | – |
| C=CCOC(Cn1ccnc1)c1ccc(Cl)cc1Cl (stereo unspecified) | inactive | inactive | inactive | inactive | inactive | – | – |
| C[C@H](N)[C@H](O)c1ccc(O)c(O)c1 | – | 2 µM (active) | inactive | inactive | inactive | inactive | inactive |
| CC(C)C(Br)C(=O)NC(N)=O (stereo unspecified) | inactive | inactive | inactive | inactive | inactive | – | inactive |
| CCOC(=O)c1cncn1C(C)c1ccccc1 (stereo unspecified) | – | inactive | inactive | inactive | inactive | inactive | – |
| CC(Cc1ccccc1)NCCCCl (stereo unspecified) | inactive | inactive | inactive | inactive | inactive | – | inactive |
| CC#C[C@]1(O)CC[C@H]2[C@@H]3C[C@H](C)C4=CC(=O)CC[C@]4(C)[C@H]3CC[C@@]21C | – | inactive | inactive | inactive | inactive | 20 µM (active) | – |
| C[C@@H]1CN(C2CCC(C#N)(c3ccc(F)cc3)CC2)CC[C@]1(C(=O)O)c1ccccc1 (stereo partly specified) | inactive | inactive | inactive | inactive | inactive | – | inactive |
| COc1ccc2c(C(=O)c3ccc(Cl)cc3)c(C)n(CC(=O)O)c2c1 | inactive | – | inactive | – | – | – | – |
| C=CC[C@]1(O)CC[C@H]2[C@@H]3CCC4=CC(=O)CCC4=C3C=C[C@@]21C | inactive | inactive | inactive | inactive | inactive | – | – |
| CC[C@H]1C[C@H]2[C@@H]3CCC4=CC(=O)CC[C@@H]4[C@H]3CC[C@]2(C)[C@H]1O | inactive | inactive | inactive | inactive | inactive | – | – |
| Clc1ccc(CSC(Cn2ccnc2)c2ccc(Cl)cc2Cl)cc1 (stereo unspecified) | – | inactive | inactive | inactive | – | – | – |
| Cc1nnc2n1-c1sc(CCc3ccc(CC(C)C)cc3)cc1C(c1ccccc1Cl)=NC2C (stereo unspecified) | inactive | – | – | inactive | inactive | – | 20 µM (active) |

| SMILES | Potency [1] | Potency [2] | outcome [3] | Potency [4] | Potency [5] | Potency [6] | Potency [7] |
| --- | --- | --- | --- | --- | --- | --- | --- |
| O=C(N[C@H]1N=C(c2ccccc2F)c2cccc3c2N(CC3)C1=O)c1cc2ccccc2[nH]1 | inactive | – | inactive | inactive | inactive | inactive | inactive |
| C[C@]12CC[C@H]3[C@@H](CCC4=CC(=O)CC[C@@H]43)[C@@H]1CC[C@@H]2O | – | inactive | inactive | – | – | – | – |
| Cc1ccc([N+](=O)[O-])[c]2c1[O][Hg]2 | 11.8 µM (active) | 3.98 µM (active) | – | 2.24 µM (active) | – | 10 µM (active) | 2.82 µM (active) |
| c1ccc2c(c1)Sc1ccccc1N2CC1CN2CCC1CC2 (stereo unspecified) | – | inactive | inactive | – | inactive | – | – |
| O=C1CN2CCOC2(c2ccccc2Cl)c2cc(Cl)ccc2N1 (stereo unspecified) | inactive | inactive | inactive | inactive | inactive | – | – |
| CC1N=C(N)OC1c1ccccc1 (stereo unspecified) | – | inactive | inactive | – | – | – | – |
| CC(C(O)c1ccccc1)N(C)C/C=C/c1ccccc1 (stereo unspecified) | inactive | inactive | inactive | inactive | inactive | – | – |
| O=C(NC(=O)c1c(F)cccc1F)Nc1cc(Cl)c(OC(F)(F)C(F)C(F)(F)F)cc1Cl (stereo unspecified) | inactive | inactive | inactive | inactive | inactive | – | – |
| CCOP(=S)(OCC)O/N=C(\C#N)c1ccccc1 | – | inactive | inactive | – | – | – | – |
| CNC(=O)Oc1cccc2ccccc12 | – | inactive | inactive | inactive | inactive | inactive | inactive |
| CC[C@]1(O)CC[C@H]2[C@@H]3CCC4=CCCC[C@@H]4[C@H]3CC[C@@]21C | – | inactive | inactive | inactive | inactive | inactive | inactive |
| CCCCCCCCCCCC[N+](C)(C)CCOc1ccccc1 | – | inactive | inactive | inactive | – | – | 22.4 µM (active) |
| Oc1ccc([C@H]2CNCc3c2ccc(O)c3O)cc1O | inactive | – | inactive | inactive | inactive | inactive | inactive |
| C[C@]12Cc3nonc3C[C@@H]1CC[C@@H]1[C@@H]2CC[C@@]2(C)[C@H]1CC[C@]2(C)O | – | inactive | inactive | inactive | inactive | – | – |
| O=C(CCCN1CCC(n2c(=O)[nH]c3ccccc32)CC1)c1ccc(F)cc1 | inactive | inactive | inactive | inactive | inactive | – | – |
